Experiment [1] is described as follows: stimulators of nuclear beta-catenin in C2C12, primary screen, imaging, WNT3A-conditioned medium, mouse C2C12, NPC library (AID 1117326; in the data active = nuclear beta-catenin stimulation mostly above about 4.2%, no sharp cut-off; inactive = mostly below about 10%). Conditions: stronger effect = higher value.
Experiment [2] is described as follows: growth inhibition of GSK3B-pretreated HCT116 cells – cell-based, CellTiter-Glo, 0.2 to 20 µM (AID 1117336;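 active = compounds lowering colon cancer cell viability after pretreatment blocking the GSK3B kinase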). Conditions: HCT116 viability after GSK3B inhibitor, at 20 µM, stronger effect = higher value. (In general: ATP-based viability assays read luminescence as a measure of living cells.)
Experiment [3] can be described thus: inhibition of endothelial tube formation, primary screen, imaging, VEGF stimulated, CD31 staining, tube area, NPC library (AID 1117340;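 active = compound that reduces growth-factor-driven endothelial tube area in a mixed cell culture, no cutoff stated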). The note with it: VEGF-stimulated ADSC/ECFC co-culture, at 10 µM, stronger effect = higher value.
The nature of experiment [4]: HCT116 colon cancer cell growth inhibition, primary screen, CellTiter-Glo luminescence, NPC library (AID 1117342;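 active = compounds that lower survival of HCT116 colon cancer cells in the luminescence readout, no numeric limit stated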). Conditions: at 20 µM (top of the series).
The nature of experiment [5]: CellTiter-Glo luminescent readout of SW480 viability loss, NPC library primary (AID 1117343;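 active = compounds that lower viability of the colon cancer cells in the luminescence readout, with no numeric limit stated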). The note with it: CellTiter-Glo luminescence; at 20 µM (top of the series) unless noted.
Experiment [6] is described as follows: decreased DLD-1 cellular survival, CellTiter-Glo luminescent readout, NPC compound collection, primary HTS (AID 1117346;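 active = compounds that lower survival of DLD-1 colon cancer cells in the luminescence readout, no cutoff given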). The note with it: DLD-1 viability, CellTiter-Glo luminescence; at 20 µM (top of the series).
Experiment [7] is described as follows: ovarian cancer cell viability with rucaparib, profiling panel, oncology-focused library, rucaparib conditional (AID 1508598). The note with it: patient-derived ovarian cancer cells, CellTiter-Glo viability, 144 h, stronger effect = lower value.
Experiment [8] can be described thus: ICB984 medulloblastoma cell growth inhibition, synergistic combos for chromothripsis tumors, cisplatin or BGB combos (AID 1671451; call rule not given here;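 also: cells exposed for 96 hours before readout; 0% = vehicle DMSO and 100% = killing by high DMSO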). Conditions: ICB984 medulloblastoma cells, drug combinations, stronger effect = higher value.
Where [9] appears, read: at 0.000305 µM, OCI-C5x cells, with rucaparib 10 µM, 100% = cells with rucaparib alone.
[10] abbreviates: at 0.000305 µM, OCI-C5x cells, without rucaparib.
[11] abbreviates: at 0.000305 µM, OCI-P5x cells, with rucaparib 20 µM, 100% = cells with rucaparib alone.
[12] abbreviates: at 0.000305 µM, OCI-P5x cells, without rucaparib.
[13] abbreviates: at 0.00122 µM, OCI-C5x cells, with rucaparib 10 µM, 100% = cells with rucaparib alone.
Where [14] appears, read: at 0.00122 µM, OCI-C5x cells, without rucaparib.
The mark [15] stands for this setting: at 0.00122 µM, OCI-P5x cells, with rucaparib 20 µM, 100% = cells with rucaparib alone.
Where [16] appears, read: at 0.00122 µM, OCI-P5x cells, without rucaparib.
Where [17] appears, read: at 0.00488 µM, OCI-C5x cells, with rucaparib 10 µM, 100% = cells with rucaparib alone.
[18] abbreviates: at 0.00488 µM, OCI-C5x cells, without rucaparib.
Where [19] appears, read: at 0.00488 µM, OCI-P5x cells, with rucaparib 20 µM, 100% = cells with rucaparib alone.
Setting [20] is: at 0.00488 µM, OCI-P5x cells, without rucaparib.
Where [21] appears, read: at 0.0195 µM, OCI-C5x cells, with rucaparib 10 µM, 100% = cells with rucaparib alone.
Where [22] appears, read: at 0.0195 µM, OCI-C5x cells, without rucaparib.
[23] abbreviates: at 0.0195 µM, OCI-P5x cells, with rucaparib 20 µM, 100% = cells with rucaparib alone.
Setting [24] is: at 0.0195 µM, OCI-P5x cells, without rucaparib.
[25] abbreviates: at 0.0781 µM, OCI-C5x cells, with rucaparib 10 µM, 100% = cells with rucaparib alone.
[26] abbreviates: at 0.0781 µM, OCI-C5x cells, without rucaparib.
Where [27] appears, read: at 0.0781 µM, OCI-P5x cells, with rucaparib 20 µM, 100% = cells with rucaparib alone.
Where [28] appears, read: at 0.0781 µM, OCI-P5x cells, without rucaparib.
Where [29] appears, read: at 0.313 µM, OCI-C5x cells, with rucaparib 10 µM, 100% = cells with rucaparib alone.
The mark [30] stands for this setting: at 0.313 µM, OCI-C5x cells, without rucaparib.
The mark [31] stands for this setting: at 0.313 µM, OCI-P5x cells, with rucaparib 20 µM, 100% = cells with rucaparib alone.
Setting [32] is: at 0.313 µM, OCI-P5x cells, without rucaparib.
Where [33] appears, read: at 1.25 µM, OCI-C5x cells, with rucaparib 10 µM, 100% = cells with rucaparib alone.
[34] abbreviates: at 1.25 µM, OCI-C5x cells, without rucaparib.
[35] abbreviates: at 1.25 µM, OCI-P5x cells, with rucaparib 20 µM, 100% = cells with rucaparib alone.
The mark [36] stands for this setting: at 1.25 µM, OCI-P5x cells, without rucaparib.
[37] abbreviates: at 5 µM, OCI-C5x cells, with rucaparib 10 µM, 100% = cells with rucaparib alone.
Setting [38] is: at 5 µM, OCI-C5x cells, without rucaparib.
[39] abbreviates: at 5 µM, OCI-P5x cells, with rucaparib 20 µM, 100% = cells with rucaparib alone.
The mark [40] stands for this setting: at 5 µM, OCI-P5x cells, without rucaparib.

Several values for one entry are separate records, joined by “and”; a condition that tells them apart may be missing. Equal entries are not always repeated. Activity calls are given as the source filed them.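 The calls were made as follows, unless noted: active = normalized viability below 100% at a tested concentration; inactive = the rest.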

Turning to `Cc1c(N)cccc1C(F)(F)F`, the nuclear beta-catenin stimulation in experiment [1] (at 10 µM) is 0.9% (inactive); in experiment [1] (stimulation, at 2 µM), 5.4%. For the same compound, in experiment [2], the viability decrease is 2.8% (inactive). In addition, in experiment [3], the tube area decrease is 5.6% (inactive). For the same compound, in experiment [4], the inhibition of viability was 11.2% (inactive). The values for the viability decrease (inhibition) in experiment [5] and in experiment [6] were 1.3% (inactive) and 6.9% (inactive), respectively.

Turning to `Cn1cc(S(C)=O)c(=O)c2ccc(F)cc21` (stereo unspecified), the nuclear beta-catenin stimulation in experiment [1] (at 10 µM) was 0.3% (inactive); in experiment [1] (stimulation, at 2 µM), 10.4%. In addition, the viability decrease in experiment [2] is -6.9% (inactive). The tube area decrease in experiment [3] was 1.1% (inactive). For the same compound, the inhibition of viability in experiment [4] is 4.2% (inactive). For the same compound, the viability decrease (inhibition) was -1.3% (inactive) in experiment [5] and -1.8% (inactive) in experiment [6].

Consider `Cc1ccc(-n2nc(C(C)(C)C)cc2NC(=O)Nc2ccc(OCCN3CCOCC3)c3ccccc23)cc1`, for which the viability in experiment [7] (setting [9]) is 105% (inactive); in experiment [7] (setting [10]), 123% (inactive); in experiment [7] (setting [11]), 112% (inactive); in experiment [7] (setting [12]), 115% (inactive); in experiment [7] (setting [13]), 97.2% (active); in experiment [7] (setting [14]), 113% (inactive). The viability in experiment [7] (setting [15]) was 97.9% (active); in experiment [7] (setting [16]) it was 104% (inactive); in experiment [7] (setting [17]), 106% (inactive); in experiment [7] (setting [18]) it was 116% (inactive); in experiment [7] (setting [19]), 91.6% (active); in experiment [7] (setting [20]) it was 111% (inactive). Also, the viability was 105% (inactive) in experiment [7] (setting [21]); 120% (inactive) in experiment [7] (setting [22]); 101% (inactive) in experiment [7] (setting [23]); 108% (inactive) in experiment [7] (setting [24]); 100% (inactive) in experiment [7] (setting [25]); 107% (inactive) in experiment [7] (setting [26]). In addition, the viability in experiment [7] (setting [27]) is 108% (inactive); in experiment [7] (setting [28]) it was 109% (inactive); in experiment [7] (setting [29]) it was 107% (inactive); in experiment [7] (setting [30]), 114% (inactive); in experiment [7] (setting [31]) it was 97.2% (active); in experiment [7] (setting [32]) it was 101% (inactive). Moreover, the viability in experiment [7] (setting [33]) is 107% (inactive); in experiment [7] (setting [34]) it was 115% (inactive); in experiment [7] (setting [35]) it was 96.1% (active); in experiment [7] (setting [36]) it was 95.3% (active); in experiment [7] (setting [37]), 117% (inactive); in experiment [7] (setting [38]), 144% (inactive). The viability was 96.1% (active) in experiment [7] (setting [39]) and 94.8% (active) in experiment [7] (setting [40]).

With `CCCC(CCC)C(=O)O`, the viability is 125% (inactive) in experiment [7] (setting [9]); 105% (inactive) in experiment [7] (setting [10]); 129% (inactive) in experiment [7] (setting [11]); 126% (inactive) in experiment [7] (setting [12]); 125% (inactive) in experiment [7] (setting [13]); 128% (inactive) in experiment [7] (setting [14]). Further, the viability in experiment [7] (setting [15]) is 124% (inactive); in experiment [7] (setting [16]) it was 121% (inactive); in experiment [7] (setting [17]), 113% (inactive); in experiment [7] (setting [18]), 115% (inactive); in experiment [7] (setting [19]), 122% (inactive); in experiment [7] (setting [20]), 127% (inactive). Also, the viability is 119% (inactive) in experiment [7] (setting [21]); 117% (inactive) in experiment [7] (setting [22]); 123% (inactive) in experiment [7] (setting [23]); 123% (inactive) in experiment [7] (setting [24]); 111% (inactive) in experiment [7] (setting [25]); 118% (inactive) in experiment [7] (setting [26]). Also, the viability in experiment [7] (setting [27]) was 121% (inactive); in experiment [7] (setting [28]) it was 124% (inactive); in experiment [7] (setting [29]), 116% (inactive); in experiment [7] (setting [30]), 115% (inactive); in experiment [7] (setting [31]), 118% (inactive); in experiment [7] (setting [32]) it was 122% (inactive). The viability in experiment [7] (setting [33]) was 119% (inactive); in experiment [7] (setting [34]) it was 112% (inactive); in experiment [7] (setting [35]) it was 112% (inactive); in experiment [7] (setting [36]) it was 128% (inactive); in experiment [7] (setting [37]), 115% (inactive); in experiment [7] (setting [38]), 116% (inactive). Further, the viability was 122% (inactive) in experiment [7] (setting [39]) and 112% (inactive) in experiment [7] (setting [40]). In addition, the inhibition in experiment [8] (BGB IC20 combo, at 0.005 µM) is -9.77% and 11.3%; in experiment [8] (BGB IC40 combo, at 0.005 µM), -20.4% and -26.6%; in experiment [8] (BGB IC40 combo, at 0.05 µM), -15.7% and -0.427%; in experiment [8] (at 0.5 µM), -27.6% (inactive) and -12.8% (inactive); in experiment [8] (cisplatin combo, at 0.05 µM), -18.9% and -4.04%; in experiment [8] (cisplatin combo, at 0.5 µM), -35.6% and -3.79%. Also, the inhibition in experiment [8] (cisplatin combo, at 5 µM) was -25.9% and 4.77%; in experiment [8] (measured here: 5 uM single agent, at 5 µM), -29.5% and -2.64%.

Broadly, the viability is a read-out of living cells in per cent, often relative to untreated cells. As a reminder, the inhibition is the change of the read-out against control, counted positive when it falls.

Values taken from PubChem BioAssay.
